Results reported in the supplement of paper PMC10849652.
About 7,900 targets were measured; listed, in parts, are those with a hit and a random draw of the rest. About 0.6% of all pairs of compound and target were hits.

Tests used:
Assay in all cases: log2 fold change, soluble protein after heating vs DMSO (PISA); higher = thermal stabilisation; K562 cells, 10 uM, 30 min; active = over 0.2 and 3.5 SD of the protein, either way, in both replicates (recomputed)
IRAK-1-4 Inhibitor I = compound: C1COCCN1CCN2C3=CC=CC=C3N=C2NC(=O)C4=CC(=CC=C4)[N+](=O)[O-] [IRAK-1-4 Inhibitor I]
Outline: (§1)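 Quantification of soluble protein used TMTpro 16plex LC-MS/MS, with channel sums equalised. Samples were the supernatant after 21,000xg for 90 min of pooled aliquots from K562 cells (2×10^6 cells/mL) treated with 10 μM compound for 30 min, heated for 3 min over 48°C-58°C, and extracted in PBS with 0.5% NP-40 at 4°C. Values, from duplicates, describe thermal stability against control samples on a log2 fold-change scale.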

ibrutinib = compound: C=CC(=O)N1CCC[C@@H](n2nc(-c3ccc(Oc4ccccc4)cc3)c3c(N)ncnc32)C1 [ibrutinib]
Outline: as §1

[1] = compound: CC(=O)c1cnc2ccc(-c3cc(Cl)c(O)c(Cl)c3)nc2c1N[C@H]1CC[C@H](CN(C)C)CC1
Outline: as §1

ralimetinib = compound: CC(C)(C)Cn1c(N)nc2ccc(-c3[nH]c(C(C)(C)C)nc3-c3ccc(F)cc3)nc21 [ralimetinib]
Outline: as §1

[2] = compound: CC(C)(O)CC(=O)NCCn1ccc2ncnc(Nc3ccc(Oc4cccc(C(F)(F)F)c4)c(Cl)c3)c21
Outline: as §1

[3] = compound: CC(C)C1=C2N=C(C=C(N2N=C1)NCC3=CC=CC=C3)NCCCCCCN
Outline: as §1

[4] = compound: CC(C)C[C@@H](C=O)NC(=O)[C@H](CC(C)C)NC(=O)[C@H](CC(C)C)NC(=O)OCc1ccccc1
Outline: as §1

pinometostat = compound: CC(C)N(C[C@H]1O[C@@H](n2cnc3c(N)ncnc32)[C@H](O)[C@@H]1O)[C@H]1C[C@@H](CCc2nc3cc(C(C)(C)C)ccc3[nH]2)C1 [pinometostat]
Outline: as §1

[5] = compound: CC1=C(C(CC(=O)N1)C2=CC=C(C=C2)C(F)(F)F)C(=O)NC3=C(C=C4C(=C3)C=NN4)F
Outline: as §1

[6] = compound: CC1=C(C2=C(C=C1)C(=O)C3=CC=CC=C3N2CCCN)C
Outline: as §1

[7] = compound: CC1=C(C=C(C=C1)NC(=O)C2=CC(=CC=C2)C(C)(C)C#N)NC3=CC4=C(C=C3)N=CN(C4=O)C
Outline: as §1

[8] = compound: CC1=C(C=C(C=C1)NC(=O)C2=CC(=CC=C2)N(C)C)NC(=O)C3=CC=C(C=C3)O
Outline: as §1

[9] = compound: CC1=CC=C(C=C1)SC2=C3C=C(SC3=CN=C2)C(=O)N
Outline: as §1

[10] = compound: CC1=NC(=CC=C1)C2=C(N=C(N2)C(C)(C)C)C3=CC4=NC=CN=C4C=C3
Outline: as §1

Nexturastat A = compound: CCCCN(Cc1ccc(C(=O)NO)cc1)C(=O)Nc1ccccc1 [Nexturastat A]
Outline: as §1

vemurafenib = compound: CCCS(=O)(=O)Nc1ccc(F)c(C(=O)c2c[nH]c3ncc(-c4ccc(Cl)cc4)cc23)c1F [vemurafenib]
Outline: as §1

[11] = compound: CCCS(=O)(=O)Nc1ccc(F)c(C(=O)c2c[nH]c3ncc(Cl)cc23)c1F
Outline: as §1

[12] = compound: CCCc1cc(C)[nH]c(=O)c1CNC(=O)c1cc(-c2ccnc(N3CCN(C)CC3)c2)cc2c1cnn2C(C)C
Outline: as §1

givinostat = compound: CCN(CC)Cc1ccc2cc(COC(=O)Nc3ccc(C(=O)NO)cc3)ccc2c1 [givinostat]
Outline: as §1

barasertib = compound: CCN(CCCOc1ccc2c(Nc3cc(CC(=O)Nc4cccc(F)c4)[nH]n3)ncnc2c1)CCOP(=O)(O)O [barasertib]
Outline: as §1

Measured: log2 fold change

RBM12 (UniProt Q9NTZ6)
inactive: IRAK-1-4 Inhibitor I -0.042 | ibrutinib -0.018 | [1] -0.135 | ralimetinib -0.037 | [2] -0.145 | [3] -0.237 | [4] 0.009 | pinometostat -0.043 | [5] 0.012 | [6] -0.007 | [7] 0.016 | [8] -0.101 | [9] 0.057 | [10] 0.116 | Nexturastat A -0.085 | vemurafenib 0.058 | [11] 0.136 | [12] 0.008 | givinostat 0.062 | barasertib 0.122

RBM26 isoform 2 (UniProt Q5T8P6)
UniProt Q5T8P6, sequence (Q5T8P6 whole entry, looked up): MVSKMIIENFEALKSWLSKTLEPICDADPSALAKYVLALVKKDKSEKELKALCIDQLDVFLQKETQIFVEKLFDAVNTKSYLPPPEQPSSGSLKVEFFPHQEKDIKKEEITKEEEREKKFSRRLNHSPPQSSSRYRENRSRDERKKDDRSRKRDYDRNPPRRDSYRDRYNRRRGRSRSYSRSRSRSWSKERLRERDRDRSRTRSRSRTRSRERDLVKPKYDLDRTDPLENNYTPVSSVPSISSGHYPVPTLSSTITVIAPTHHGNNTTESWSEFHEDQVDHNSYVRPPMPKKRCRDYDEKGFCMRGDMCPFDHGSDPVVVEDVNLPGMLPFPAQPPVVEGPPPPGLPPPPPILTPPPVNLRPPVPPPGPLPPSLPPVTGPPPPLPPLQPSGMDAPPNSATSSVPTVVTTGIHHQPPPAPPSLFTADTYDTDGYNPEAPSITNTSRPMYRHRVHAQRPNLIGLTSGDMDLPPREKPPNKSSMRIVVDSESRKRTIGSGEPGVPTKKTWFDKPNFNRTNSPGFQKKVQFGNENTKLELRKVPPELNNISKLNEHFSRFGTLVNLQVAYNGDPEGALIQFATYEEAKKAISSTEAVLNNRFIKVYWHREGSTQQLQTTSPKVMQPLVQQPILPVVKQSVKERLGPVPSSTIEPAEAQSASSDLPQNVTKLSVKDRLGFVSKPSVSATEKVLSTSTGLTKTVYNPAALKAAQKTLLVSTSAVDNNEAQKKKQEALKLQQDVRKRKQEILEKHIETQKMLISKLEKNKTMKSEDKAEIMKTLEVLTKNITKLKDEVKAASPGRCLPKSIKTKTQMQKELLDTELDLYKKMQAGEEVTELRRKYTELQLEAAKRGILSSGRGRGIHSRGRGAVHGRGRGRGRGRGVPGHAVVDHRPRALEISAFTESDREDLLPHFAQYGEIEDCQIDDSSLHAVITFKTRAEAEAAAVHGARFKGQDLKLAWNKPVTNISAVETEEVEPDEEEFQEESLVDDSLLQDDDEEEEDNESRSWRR
inactive: IRAK-1-4 Inhibitor I -0.086 | ibrutinib 0.032 | [1] -0.179 | ralimetinib -0.021 | [2] -0.16 | [3] -0.295 | [4] 0.024 | pinometostat -0.022 | [5] 0.014 | [6] 0.06 | [7] 0.122 | [8] -0.088 | [9] 0.033 | [10] 0.116 | Nexturastat A -0.184 | vemurafenib 0.143 | [11] 0.09 | [12] -0.014 | givinostat 0.097 | barasertib 0.079

RCC1 isoform 2 (UniProt P18754)
UniProt P18754, sequence (P18754 whole entry, looked up): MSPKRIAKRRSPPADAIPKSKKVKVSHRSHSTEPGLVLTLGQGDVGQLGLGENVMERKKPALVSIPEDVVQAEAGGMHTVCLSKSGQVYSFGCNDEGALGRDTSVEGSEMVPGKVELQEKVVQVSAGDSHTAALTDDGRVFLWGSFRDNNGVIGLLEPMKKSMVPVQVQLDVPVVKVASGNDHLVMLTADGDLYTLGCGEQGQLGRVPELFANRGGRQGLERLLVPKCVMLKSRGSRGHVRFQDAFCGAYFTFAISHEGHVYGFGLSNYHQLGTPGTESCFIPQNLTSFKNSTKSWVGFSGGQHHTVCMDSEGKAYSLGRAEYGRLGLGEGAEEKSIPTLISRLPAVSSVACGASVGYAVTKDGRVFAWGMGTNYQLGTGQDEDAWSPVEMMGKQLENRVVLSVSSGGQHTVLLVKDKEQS
inactive: IRAK-1-4 Inhibitor I -0.026 | ibrutinib -0.04 | [1] -0.14 | ralimetinib 0 | [2] -0.16 | [3] -0.094 | [4] 0.041 | pinometostat 0.023 | [5] -0.08 | [7] 0.197 | [8] -0.129 | [9] 0.073 | [10] 0.055 | Nexturastat A -0.027 | vemurafenib 0.13 | [11] 0.104 | [12] 0.111 | givinostat 0.087 | barasertib 0.053
active: [6] -0.899

RGS10 (UniProt O43665)
UniProt O43665, sequence (O43665 whole entry, looked up): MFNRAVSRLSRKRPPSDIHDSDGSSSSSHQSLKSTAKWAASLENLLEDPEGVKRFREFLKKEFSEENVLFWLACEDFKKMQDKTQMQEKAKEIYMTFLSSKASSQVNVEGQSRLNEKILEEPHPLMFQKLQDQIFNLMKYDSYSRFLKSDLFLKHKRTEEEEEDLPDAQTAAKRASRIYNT
inactive: IRAK-1-4 Inhibitor I 0.046 | ibrutinib 0.047 | [1] -0.024 | ralimetinib 0.026 | [2] -0.025 | [3] -0.057 | [4] -0.004 | pinometostat 0.087 | [5] -0.008 | [6] 0.015 | [7] -0.012 | [8] -0.02 | [9] -0.02 | [10] -0.041 | Nexturastat A -0.012 | vemurafenib 0.048 | [11] 0.034 | [12] 0.02 | givinostat 0.026 | barasertib 0.016

SCD (UniProt O00767)
UniProt O00767, sequence (O00767 whole entry, looked up): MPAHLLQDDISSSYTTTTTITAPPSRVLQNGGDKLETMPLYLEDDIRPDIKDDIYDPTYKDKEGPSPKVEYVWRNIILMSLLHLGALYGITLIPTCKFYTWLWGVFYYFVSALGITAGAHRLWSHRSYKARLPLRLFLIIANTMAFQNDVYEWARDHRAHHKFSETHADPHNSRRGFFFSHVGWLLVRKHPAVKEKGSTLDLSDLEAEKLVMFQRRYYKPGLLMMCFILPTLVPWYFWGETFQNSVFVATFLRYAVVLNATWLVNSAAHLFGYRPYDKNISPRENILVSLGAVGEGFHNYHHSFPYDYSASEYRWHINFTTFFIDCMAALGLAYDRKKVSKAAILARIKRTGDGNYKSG
inactive: IRAK-1-4 Inhibitor I 0.048 | ibrutinib -0.023 | [1] 0.008 | ralimetinib -0.148 | [2] -0.046 | [3] -0.222 | [4] 0.101 | pinometostat 0 | [5] 0.024 | [6] -0.027 | [7] -0.076 | [8] 0.037 | [9] 0.038 | [10] 0.078 | Nexturastat A -0.121 | vemurafenib 0.022 | [11] -0.053 | [12] -0.021 | barasertib 0.003
active: givinostat -0.457

RRS1 (UniProt Q15050)
UniProt Q15050, sequence (Q15050 whole entry, looked up): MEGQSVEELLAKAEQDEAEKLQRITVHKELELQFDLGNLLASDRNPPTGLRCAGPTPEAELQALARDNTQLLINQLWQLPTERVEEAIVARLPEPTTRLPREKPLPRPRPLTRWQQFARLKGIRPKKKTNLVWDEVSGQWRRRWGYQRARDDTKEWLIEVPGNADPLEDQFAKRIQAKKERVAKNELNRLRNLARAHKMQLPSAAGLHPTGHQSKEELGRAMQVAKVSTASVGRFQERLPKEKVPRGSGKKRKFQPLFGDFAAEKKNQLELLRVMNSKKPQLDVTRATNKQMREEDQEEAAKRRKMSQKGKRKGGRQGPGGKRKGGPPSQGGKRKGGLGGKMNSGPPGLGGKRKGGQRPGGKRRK
active: [6] -1
inactive: IRAK-1-4 Inhibitor I -0.084 | ibrutinib 0.04 | [1] 0.217 | ralimetinib 0.118 | [2] 0.229 | [3] 0.312 | [4] 0.067 | pinometostat 0.297 | [5] -0.11 | [7] 0.024 | [8] 0.021 | [9] -0.043 | [10] -0.163 | Nexturastat A 0.31 | vemurafenib -0.174 | [11] -0.03 | [12] 0.104 | givinostat 0.093 | barasertib -0.101

RSL1D1 (UniProt O76021)
inactive: IRAK-1-4 Inhibitor I -0.071 | ibrutinib -0.011 | [1] 0.22 | ralimetinib 0.105 | [2] 0.212 | [3] 0.538 | [4] 0.076 | pinometostat 0.393 | [5] -0.072 | [6] -0.299 | [7] -0.019 | [8] 0.039 | [9] -0.155 | [10] -0.148 | Nexturastat A 0.256 | vemurafenib -0.126 | [11] -0.137 | [12] 0.15 | givinostat 0.087 | barasertib -0.167

RPA3 (UniProt P35244)
UniProt P35244, sequence (P35244 whole entry, looked up): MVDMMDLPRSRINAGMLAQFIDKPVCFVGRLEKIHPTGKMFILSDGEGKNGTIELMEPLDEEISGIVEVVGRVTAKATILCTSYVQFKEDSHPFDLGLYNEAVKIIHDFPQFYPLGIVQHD
active: vemurafenib 0.298
inactive: IRAK-1-4 Inhibitor I 0.02 | ibrutinib 0.029 | [1] 0.016 | ralimetinib 0.038 | [2] -0.097 | [3] -0.025 | [4] -0.137 | pinometostat 0.016 | [5] 0.063 | [6] 0.129 | [7] 0.076 | [8] -0.059 | [9] 0.111 | [10] 0.014 | Nexturastat A 0.091 | [11] 0.053 | [12] -0.044 | givinostat -0.109 | barasertib 0.066

RHOXF2 (UniProt Q9BQY4)
UniProt Q9BQY4, sequence (Q9BQY4 whole entry, looked up): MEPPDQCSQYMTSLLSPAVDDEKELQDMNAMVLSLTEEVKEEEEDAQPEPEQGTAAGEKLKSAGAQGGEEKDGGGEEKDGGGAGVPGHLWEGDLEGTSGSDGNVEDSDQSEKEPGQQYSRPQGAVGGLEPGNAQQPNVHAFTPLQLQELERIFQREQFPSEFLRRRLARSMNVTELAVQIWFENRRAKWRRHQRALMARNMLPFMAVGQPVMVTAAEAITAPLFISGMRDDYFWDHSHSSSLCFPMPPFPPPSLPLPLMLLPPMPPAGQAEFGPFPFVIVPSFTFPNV
inactive: IRAK-1-4 Inhibitor I 0.012 | ibrutinib 0.003 | [1] 0.002 | ralimetinib 0.051 | [2] -0.031 | [3] -0.03 | [4] 0.027 | pinometostat -0.037 | [5] 0.027 | [6] -0.007 | [7] -0.03 | [8] 0.034 | [9] -0.037 | [10] 0.021 | Nexturastat A 0.083 | vemurafenib -0.015 | [11] 0.012 | [12] -0.024 | givinostat 0.05 | barasertib 0.033

RELA (UniProt Q04206)
UniProt Q04206, sequence (Q04206 whole entry, looked up): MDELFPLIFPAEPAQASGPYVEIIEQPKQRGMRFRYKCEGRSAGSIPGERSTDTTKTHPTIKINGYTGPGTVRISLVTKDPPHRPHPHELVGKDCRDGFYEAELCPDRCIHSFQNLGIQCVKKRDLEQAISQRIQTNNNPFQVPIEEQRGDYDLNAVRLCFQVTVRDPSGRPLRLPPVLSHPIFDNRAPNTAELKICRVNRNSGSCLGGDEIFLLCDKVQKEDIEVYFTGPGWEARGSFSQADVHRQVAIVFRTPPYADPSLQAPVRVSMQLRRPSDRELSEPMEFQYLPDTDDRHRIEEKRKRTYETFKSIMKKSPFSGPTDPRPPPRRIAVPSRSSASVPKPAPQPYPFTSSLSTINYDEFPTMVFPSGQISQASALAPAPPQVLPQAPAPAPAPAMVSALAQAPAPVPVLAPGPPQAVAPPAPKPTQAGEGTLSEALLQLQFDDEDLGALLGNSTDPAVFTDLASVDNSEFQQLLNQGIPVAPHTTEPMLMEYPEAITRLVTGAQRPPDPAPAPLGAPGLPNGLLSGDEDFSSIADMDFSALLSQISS
inactive: IRAK-1-4 Inhibitor I -0.011 | ibrutinib -0.002 | [1] 0.022 | ralimetinib 0.025 | [2] 0 | [3] -0.018 | [4] 0.031 | pinometostat 0.003 | [5] -0.022 | [6] -0.054 | [7] 0.013 | [8] 0 | [9] 0.016 | [10] 0.014 | Nexturastat A 0.028 | vemurafenib 0.014 | [11] 0.067 | [12] 0.021 | givinostat 0.015 | barasertib 0.013

RPAIN isoform 8 (UniProt Q86UA6)
inactive: IRAK-1-4 Inhibitor I -0.022 | ibrutinib 0.034 | [1] -0.124 | ralimetinib -0.048 | [2] 0.048 | [4] -0.221 | pinometostat 0.011 | [6] -0.168 | [7] 0.009 | [8] 0.038 | [9] -0.098 | [10] 0.136 | Nexturastat A -0.017 | vemurafenib -0.062 | [11] 0.042 | barasertib 0.029

SCYL3 isoform 2 (UniProt Q8IZE3)
UniProt Q8IZE3, sequence (Q8IZE3 whole entry, looked up): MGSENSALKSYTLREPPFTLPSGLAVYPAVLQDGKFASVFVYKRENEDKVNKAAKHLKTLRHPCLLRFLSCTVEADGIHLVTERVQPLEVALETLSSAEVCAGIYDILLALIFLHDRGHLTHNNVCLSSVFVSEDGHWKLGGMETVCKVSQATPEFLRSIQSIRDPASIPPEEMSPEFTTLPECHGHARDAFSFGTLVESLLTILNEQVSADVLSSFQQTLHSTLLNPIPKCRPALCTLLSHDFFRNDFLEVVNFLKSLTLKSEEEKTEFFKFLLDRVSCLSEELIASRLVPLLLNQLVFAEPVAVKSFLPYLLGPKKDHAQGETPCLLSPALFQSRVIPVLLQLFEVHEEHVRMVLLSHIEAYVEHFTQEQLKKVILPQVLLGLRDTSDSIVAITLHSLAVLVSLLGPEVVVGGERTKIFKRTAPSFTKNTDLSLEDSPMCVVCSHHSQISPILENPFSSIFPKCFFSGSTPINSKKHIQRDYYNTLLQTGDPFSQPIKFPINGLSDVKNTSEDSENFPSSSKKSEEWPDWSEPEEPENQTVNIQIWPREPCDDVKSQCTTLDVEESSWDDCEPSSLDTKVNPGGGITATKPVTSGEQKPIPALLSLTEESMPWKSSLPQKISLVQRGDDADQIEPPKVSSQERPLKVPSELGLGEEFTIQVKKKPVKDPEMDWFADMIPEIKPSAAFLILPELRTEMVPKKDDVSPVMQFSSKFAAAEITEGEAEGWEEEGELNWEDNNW
inactive: IRAK-1-4 Inhibitor I 0.087 | ibrutinib 0.02 | [1] -0.002 | ralimetinib -0.043 | [2] -0.063 | [3] -0.052 | [4] -0.002 | pinometostat 0.054 | [5] 0.013 | [6] -0.146 | [8] -0.061 | [9] -0.002 | [10] 0.005 | Nexturastat A 0.004 | vemurafenib 0.008 | [11] 0.022 | [12] -0.01 | givinostat 0.012 | barasertib -0.012

RAB3IL1 (UniProt E9PK89)
inactive: IRAK-1-4 Inhibitor I -0.012 | ibrutinib -0.021 | [1] -0.006 | ralimetinib -0.018 | [2] -0.127 | [3] -0.032 | [4] 0.006 | pinometostat 0.017 | [5] 0.08 | [6] -0.005 | [7] -0.069 | [8] -0.037 | [9] 0 | [10] 0.061 | Nexturastat A -0.111 | vemurafenib -0.08 | [11] -0.053 | givinostat 0.278 | barasertib -0.014

RAD50, A0A494C0Y7
inactive: IRAK-1-4 Inhibitor I 0.015 | ibrutinib 0.072 | [1] -0.037 | ralimetinib -0.085 | [4] 0.196 | pinometostat 0.015 | [6] 0.051 | [7] -0.005 | [8] -0.03 | [9] -0.063 | [10] -0.041 | vemurafenib 0.045 | [11] 0 | [12] -0.244 | barasertib -0.171

SDHAF4 (UniProt Q5VUM1)
UniProt Q5VUM1, sequence (Q5VUM1 whole entry, looked up): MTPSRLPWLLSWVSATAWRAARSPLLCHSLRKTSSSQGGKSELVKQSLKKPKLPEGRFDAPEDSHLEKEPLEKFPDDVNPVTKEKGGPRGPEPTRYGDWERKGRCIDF
inactive: IRAK-1-4 Inhibitor I -0.071 | ibrutinib 0.01 | [1] -0.055 | [2] 0.081 | [3] 0.149 | pinometostat -0.082 | [5] -0.101 | [6] 0.021 | [7] -0.066 | [9] 0.053 | [10] 0.022 | Nexturastat A -0.039 | [11] -0.065 | [12] -0.035 | barasertib -0.018
active: givinostat 0.368

RB1CC1 (UniProt Q8TDY2)
inactive: IRAK-1-4 Inhibitor I 0.092 | ibrutinib 0.094 | [1] 0.045 | ralimetinib 0.089 | [2] -0.11 | [3] 0.045 | [4] 0.03 | pinometostat -0.023 | [5] -0.015 | [6] 0.041 | [7] -0.061 | [8] -0.005 | [9] 0.025 | [10] -0.031 | Nexturastat A 0.161 | vemurafenib -0.022 | [11] -0.034 | [12] 0.147 | givinostat 0.102 | barasertib -0.008

RAF1 isoform 2 (UniProt P04049)
UniProt P04049, sequence (P04049 whole entry, looked up): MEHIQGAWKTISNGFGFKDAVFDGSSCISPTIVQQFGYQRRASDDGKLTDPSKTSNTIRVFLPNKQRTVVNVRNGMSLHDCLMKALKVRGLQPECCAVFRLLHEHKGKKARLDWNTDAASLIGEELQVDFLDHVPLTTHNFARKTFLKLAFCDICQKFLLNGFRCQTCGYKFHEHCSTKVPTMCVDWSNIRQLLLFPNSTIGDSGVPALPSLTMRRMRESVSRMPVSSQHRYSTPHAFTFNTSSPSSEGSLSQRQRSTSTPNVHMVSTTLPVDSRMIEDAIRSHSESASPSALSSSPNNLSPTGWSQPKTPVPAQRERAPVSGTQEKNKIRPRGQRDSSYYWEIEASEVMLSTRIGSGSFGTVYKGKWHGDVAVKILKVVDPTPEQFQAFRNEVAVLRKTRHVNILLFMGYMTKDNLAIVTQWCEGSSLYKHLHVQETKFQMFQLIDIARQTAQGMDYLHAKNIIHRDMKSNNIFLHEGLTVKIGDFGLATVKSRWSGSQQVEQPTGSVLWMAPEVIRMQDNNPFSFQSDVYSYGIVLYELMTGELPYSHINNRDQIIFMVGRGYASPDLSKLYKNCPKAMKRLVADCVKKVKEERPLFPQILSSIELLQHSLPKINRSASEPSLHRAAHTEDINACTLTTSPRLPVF
inactive: IRAK-1-4 Inhibitor I -0.038 | ibrutinib -0.058 | [1] -0.263 | ralimetinib -0.054 | [2] -0.072 | [3] -0.12 | [4] 0.066 | pinometostat 0.29 | [6] 0.09 | [7] 0.317 | [8] 0.056 | [9] 0.078 | [10] -0.043 | Nexturastat A 0.077 | vemurafenib 0.17 | [11] 0.438 | [12] -0.113 | givinostat 0.016 | barasertib 0.044
